This note sets out measurements from the supplement of paper PMC10681739.
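Also: Full-length recombinant human ETS1 or RUNX1 bound to double-stranded 36-bp genomic probes on microarrays, detected by protein-specific primary antibody and Alexa488 secondary, spot fluorescence as median of four replicate spots.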

The target in the assay is RUNX1 (UniProt Q01196). Put plainly: RUNX1 binding intensity (PBM fluorescence) in presence of ETS1, normalised to RUNX1-only experiment (arbitrary fluorescence units); higher = stronger binding. The conditions noted are these: RUNX1 concentration 2 nM; ETS1 concentration 25 nM. The procedure: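 Cooperative gcPBM on 36-bp genomic probes with neighbouring ETS1 and RUNX1 sites. Recombinant human RUNX1 (2 nM) was incubated alone or with ETS1 (25 nM) and detected with anti-RUNX1 antibody plus Alexa488 secondary. Values are medians over 4 replicate spots; the RUNX1+ETS1 data were normalised to the RUNX1-only data. The probes sit in constant array flanks that are not printed.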
Chain of RUNX1 (Q01196 whole entry): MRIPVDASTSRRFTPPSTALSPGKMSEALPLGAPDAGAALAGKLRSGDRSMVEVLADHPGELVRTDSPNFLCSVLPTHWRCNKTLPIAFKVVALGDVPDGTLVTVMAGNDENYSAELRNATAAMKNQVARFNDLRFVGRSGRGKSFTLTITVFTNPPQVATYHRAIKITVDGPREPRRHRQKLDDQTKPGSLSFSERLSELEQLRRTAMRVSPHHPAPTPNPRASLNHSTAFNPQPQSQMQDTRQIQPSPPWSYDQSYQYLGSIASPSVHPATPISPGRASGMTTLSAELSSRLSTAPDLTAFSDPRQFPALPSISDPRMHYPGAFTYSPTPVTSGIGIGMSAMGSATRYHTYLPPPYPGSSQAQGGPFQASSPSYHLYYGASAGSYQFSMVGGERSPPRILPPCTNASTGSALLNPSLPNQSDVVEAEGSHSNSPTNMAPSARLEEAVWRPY
On to TTGACCCGGACGTGGACAAAAGACCGCAAAGGACGC, for which the RUNX1 binding intensity was found to be 1540.
The result for AAATATAGTGCTAAAGGAAGTGGTTTTCATGCAACT reads 1080; that for TTACACAACAGGAAACTATGTTTAGCGGTTAATCCA, 1580.
Take TCTGGCTGGGTGTTGGGATGTGGTTAACCGGGTTGG: the RUNX1 binding intensity came to 876.
AGGCTGTGTGAAGGATGTGGTCAGGCGGAGGCCAGG: the RUNX1 binding intensity was found to be 1600.
To AAATCACGTACCCGGAAACCACATGCACAGAAGTGG belongs 1550; to GACCTGGGTTTCCTGTCTGTACATCGCGGTTCCTAC, 1830; to TCTGTGAAAAAGGATGTGCGGTTATGGAGGAGAACT, 1930.
To ACCAGAACAGGAAATGTTAGTGGTTGAGTTAACGGT belongs 1260; to CCATTTCCCCCATCACTTTGAATTGTGGTTCTTCTC, 2920.
The result for TCCTTAATGGTTCCGGCGGCAGGGACCGCAGCGACG reads 914; that for TCTTCTTCCTCCCCCACCCCAAAAGCCACAGGTGAC, 1410; that for CCATTCTTCCGGTGGAGATGGCTGCGGCCGTGGCGG, 2240.
As to TCCACAGCCGGTTCCGGCCGGTTCCCACAAGCCCCT, the RUNX1 binding intensity amounted to 1130.
To ATTTTAGCATTTTCCTGCTCGGAGACCACATGTTTG belongs 1220; to ATTCCTAGAGAGGAAATGCGGGCTCAGGGTGTCGGC, 897; to GCGGCTTTGTACGGAAACCCACACACATTGTTATTT, 1020.
Take TAAAGAAACAGGATGACTGTGGTTTACTGCGAGCAT: the RUNX1 binding intensity turned out to be 1150.
The result for GTAAACTAGCTCTTCCGGTCTGTGGCCCTCACAGGA reads 1500; that for GTGTTTCCTCTTTGTTTTGGGGCTGTGGTTGCCACA, 3180.
To CTGTGCGAGGCAGGATGTGGTCTCCCGCCACCAGGG belongs 3160; to CTCCGCCAGCCACCGGAACTGCGGCCCAGCAAAAAG, 949; to TACATAGGCGGAAGTGGCCTGCGGGCGCCGGAGTTG, 1710.
The result for GAAGCCCAACAGGATGCCGAGTAACCACCCACTGAA reads 924; that for CGAGGGAGCCGGAAAGATGGTGGTTACCAGATCTGC, 926.
Take CTCACAGAGCAAGTAGGATGTGGTTTCCAGGGGCTG: the RUNX1 binding intensity was determined as 1180.
To CATACAGGATGCTGGGGTATGTAAAACAAACCACGG belongs 964; to GCCTGTCGCAGGAACGGAAGTGGTTACGGCCCTAGT, 3500.
To GTCTGCTTAAAAACAGGAAACCACATATCTCCACCC belongs 1990; to CCCGGAGGACGTCCGGCCTCTGTGAGCCGCAACCTT, 1370.
To AAAAAGCCGGATGTGAAGGCTGTGGTTCTCAACCCG belongs 1310; to GGGCCCGGGCCAGGAAGTGGTTTTGCAGAGGTGTTT, 1930; to CTGCAGATGCATTTCCTTTTTGTGGTAGCAAGCGTG, 1470.
Consider CACCCTCAACTTCCTGACCCATAAACCACAAGCTAT, for which the RUNX1 binding intensity stood at 13100.
The result for AGAAGCTGCAGTCCCGGAAGCGGTTTTAGGGGGCCG reads 1310; that for CCCTGAGCACTTCCCCGTAAGGCTGCGGTGCACGGG, 844; that for TCCAGCGGAAGGGGGCATCTTTGCGGCAGAGGCAGC, 979.
As to GGGGAACGGAAGCTGCTGTCGTTACTGGCGGTTGTA, the RUNX1 binding intensity was found to be 929.
To TACTTCTTCCTGGCAGAGACCGGGAGTGCGGTCCGC belongs 920; to AGAAGCTTCTACAGGAAACCACTAATGGAGACAGAG, 958.
